From PubChem BioAssay (NCI)
About 83,000 compounds went through this panel and 20% of them were active in at least one assay; those are over-represented in the sample as a whole.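 Treatment: one concentration, 48 hours, 96-well format. Scoring: percent growth, with anything below 10 considered active.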 Values without a mark were called inactive. Active and inactive are the calls of the source.

How the values were obtained:
Experiment in all cases: NCI-60 one-dose screen, 48 h (100 = growth as untreated, 0 = no growth, -100 = all killed)
Conditions in all cases: 10 µM unless noted
[1] = system: HCT-15 colon
[2] = system: HT29 colon
[3] = system: SNB-75 CNS
[4] = system: SNB-19 CNS
[5] = system: U251 CNS
[6] = system: PC-3 prostate
[7] = system: SK-MEL-5 melanoma
[8] = system: UACC-62 melanoma
[9] = system: LOX IMVI melanoma
[10] = system: SK-MEL-28 melanoma
[11] = system: EKVX NSCLC
[12] = system: SN12C renal
[13] = system: UO-31 renal
[14] = system: TK-10 renal
[15] = system: ACHN renal
[16] = system: CAKI-1 renal
[17] = system: A498 renal
[18] = system: CCRF-CEM leukemia
[19] = system: MOLT-4 leukemia

Q: What does the source list for NC(=O)Nc1cc(-c2cccc(F)c2)sc1C(=O)N[C@H]1CCCNC1?
A: growth [1]: -10.6% (active); growth [2]: -24% (active); growth [3]: -89.8% (active); growth [4]: -26.7% (active); growth [5]: -62% (active); growth [6]: 16.2%; growth [7]: -27.5% (active); growth [8]: -21.1% (active); growth [9]: -75.2% (active); growth [10]: 14.2%; growth [11]: 4.42% (active); growth [12]: -5.05% (active); growth [13]: -95.4% (active); growth [14]: -66.3% (active); growth [15]: 3.94% (active); growth [16]: -82.3% (active); growth [17]: -83.7% (active); growth [18]: 4.63% (active); growth [19]: 2.79% (active)

Q: With CC(C)c1cc(CNc2nc(Nc3cc(C4CC4)[nH]n3)cc(N3CCN(C)CC3)n2)on1 as the molecule, how does the growth [1] read?
A: 6.83% (active)

Q: What about the growth [2] of the same molecule?
A: 0.12% (active)

Q: What about the growth [3] of the same molecule?
A: -64.2% (active)

Q: What about the growth [4] of the same molecule?
A: 13.4%

Q: And the growth [5]?
A: 1.02% (active)

Q: What about the growth [6] of the same molecule?
A: 4.54% (active)

Q: And the growth [7]?
A: -24.2% (active)

Q: What about the growth [8] of the same molecule?
A: -63.5% (active)

Q: And the growth [9]?
A: -58.4% (active)

Q: What about the growth [10] of the same molecule?
A: -13.9% (active)

Q: What about the growth [11] of the same molecule?
A: 7.39% (active)

Q: What about the growth [12] of the same molecule?
A: 9.72% (active)

Q: And the growth [13]?
A: -2.19% (active)

Q: And the growth [14]?
A: -16.4% (active)

Q: And the growth [15]?
A: 8.49% (active)

Q: What about the growth [16] of the same molecule?
A: 4.85% (active)

Q: And the growth [17]?
A: -78.5% (active)

Q: And the growth [18]?
A: 8.07% (active)

Q: And the growth [19]?
A: 0.889% (active)

Q: What does the source list for O=C(Nc1cccc([N+](=O)[O-])c1)c1ccc(Cl)c(Cl)c1?
A: growth [1]: 93.2%; growth [2]: 78.3%; growth [3]: -2.87% (active); growth [4]: 53.5%; growth [5]: 62.4%; growth [6]: 60.7%; growth [7]: 89.4%; growth [8]: 74.4%; growth [9]: 63.6%; growth [10]: 53.5%; growth [11]: 66.4%; growth [12]: 67.9%; growth [13]: 95.4%; growth [14]: 49.9%; growth [15]: 49.8%; growth [16]: 86.4%; growth [17]: 79.9%; growth [19]: 85.9%

Q: How did the growth [1] turn out when COC(=O)[C@@H](OC)[C@@H]1Cc2cc3cc(OC4CC(OC5CC(O)C(O)C(C)O5)C(O)C(C)O4)c(C)c(O)c3c(O)c2C(=O)[C@H]1OC1CC(OC2CC(OC3CC(C)(O)C(O)C(C)O3)C(O)C(C)O2)C(O)C(C)O1 (stereo partly specified) was run?
A: 7.16% (active)

Q: What about the growth [2] of the same molecule?
A: 3.61% (active)

Q: And the growth [3]?
A: -79.3% (active)

Q: What about the growth [4] of the same molecule?
A: 4.99% (active)

Q: What about the growth [5] of the same molecule?
A: 2.62% (active)

Q: What about the growth [6] of the same molecule?
A: -23.3% (active)

Q: What about the growth [7] of the same molecule?
A: -69.5% (active)

Q: What about the growth [8] of the same molecule?
A: -58.5% (active)

Q: And the growth [9]?
A: -24% (active)

Q: What about the growth [10] of the same molecule?
A: -38% (active)

Q: And the growth [11]?
A: 9.91% (active)

Q: And the growth [12]?
A: 9.04% (active)

Q: What about the growth [13] of the same molecule?
A: -9.9% (active)

Q: What about the growth [14] of the same molecule?
A: 13.7%

Q: And the growth [15]?
A: 4.79% (active)

Q: And the growth [16]?
A: 14.8%

Q: And the growth [17]?
A: -42.9% (active)

Q: And the growth [18]?
A: 2.91% (active)

Q: And the growth [19]?
A: -9.54% (active)

Q: C[C@H]1Oc2cc(cnc2N)-c2c(nn(C)c2C#N)CN(C)C(=O)c2ccc(F)cc21 was tested. Which growth [1] did it give?
A: 96.7%

Q: And the growth [2]?
A: 33%

Q: What about the growth [3] of the same molecule?
A: 83.8%

Q: And the growth [4]?
A: 110%

Q: And the growth [5]?
A: 96.6%

Q: What about the growth [6] of the same molecule?
A: 81.7%

Q: And the growth [7]?
A: 99.3%

Q: And the growth [8]?
A: 70.9%

Q: And the growth [9]?
A: 74.2%

Q: What about the growth [10] of the same molecule?
A: 87.4%

Q: And the growth [11]?
A: 82.5%

Q: What about the growth [12] of the same molecule?
A: 94.6%

Q: What about the growth [13] of the same molecule?
A: 84.3%

Q: What about the growth [14] of the same molecule?
A: 74%

Q: And the growth [15]?
A: 86%

Q: And the growth [16]?
A: 73%

Q: And the growth [17]?
A: 109%

Q: What about the growth [18] of the same molecule?
A: 93.8%

Q: And the growth [19]?
A: 70.5%

Q: Which results are given for CC(=O)Nc1cccc(-n2c(=O)n(C3CC3)c(=O)c3c(Nc4ccc(I)cc4F)n(C)c(=O)c(C)c32)c1?
A: growth [1]: 45.4%; growth [2]: 5.59% (active); growth [3]: 43%; growth [4]: 48.3%; growth [5]: 39.9%; growth [6]: 63.7%; growth [7]: 32.7%; growth [8]: -6.11% (active); growth [9]: 14%; growth [10]: -4.75% (active); growth [11]: 46%; growth [12]: 49.7%; growth [13]: 12%; growth [14]: 21.8%; growth [15]: 42%; growth [16]: 27.1%; growth [17]: -34.4% (active); growth [18]: 68.5%; growth [19]: 65.5%

Q: With Cc1cc(Nc2cc(N3CCN(C)CC3)nc(Sc3ccc(NC(=O)C4CC4)cc3)n2)n[nH]1 as the molecule, how does the growth [1] read?
A: 40.2%

Q: And the growth [2]?
A: 0.79% (active)

Q: What about the growth [3] of the same molecule?
A: 0.133% (active)

Q: And the growth [4]?
A: 46.8%

Q: And the growth [5]?
A: 30%

Q: What about the growth [6] of the same molecule?
A: 35.2%

Q: And the growth [7]?
A: 9.58% (active)

Q: And the growth [8]?
A: 13%

Q: What about the growth [9] of the same molecule?
A: -69.2% (active)

Q: And the growth [10]?
A: 34.4%

Q: What about the growth [11] of the same molecule?
A: 76.6%

Q: What about the growth [12] of the same molecule?
A: 33.4%

Q: What about the growth [13] of the same molecule?
A: 22.3%

Q: What about the growth [14] of the same molecule?
A: 38.8%

Q: What about the growth [15] of the same molecule?
A: 42.4%

Q: And the growth [16]?
A: 31.8%

Q: And the growth [17]?
A: -16% (active)

Q: What about the growth [18] of the same molecule?
A: 35.6%

Q: What about the growth [19] of the same molecule?
A: 26%

Q: Which results are given for CC(=O)c1c(C)c2cnc(Nc3ccc(N4CCNCC4)cn3)nc2n(C2CCCC2)c1=O?
A: growth [1]: 22.4%; growth [2]: -22.8% (active); growth [3]: 54.9%; growth [4]: 50.5%; growth [5]: 37.8%; growth [6]: 32.9%; growth [7]: 41.1%; growth [8]: 49.9%; growth [9]: 17.6%; growth [10]: 56.4%; growth [11]: 58.8%; growth [12]: 37.1%; growth [13]: 20.2%; growth [14]: 32.4%; growth [15]: 17.1%; growth [16]: 26.3%; growth [17]: 31.7%; growth [18]: 12.2%; growth [19]: 11%
